Test systems include NCI-H23 lung; NCI-H226 lung; NCI-H322M lung; HOP-62 NSCLC; NCI-H460 lung; NCI-H522 lung; A549/ATCC NSCLC; 786-0 renal; COLO 205 colon.
Experiment in all cases: NCI-60 one-dose screen, 48 h (100 = growth as untreated, 0 = no growth, -100 = all killed)
Holding throughout (conditions): 10 µM

We go through 16 molecules from PubChem BioAssay (NCI).

The panel holds about 83,000 compounds, 20% with a hit somewhere; the sample as a whole holds those more often.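 Percent growth is the endpoint: 0 to 100 indicates growth inhibition (40 means 60% inhibition), 0 means no net growth, and negative values indicate cell death.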 A number with no mark means an inactive call. Calls of active or inactive are those of the source. Rule for the calls: active = growth percent below 10; inactive = the rest.

For the molecule `OCc1ccc(-c2ccc(-c3ccc(CO)s3)o2)s1`, the growth with NCI-H23 lung is 47.5%; in the assay on NCI-H226 lung, -23.9% (active); in the assay on NCI-H322M lung, 55.3%; in the assay with HOP-62 NSCLC, 67.1%; in the assay with NCI-H460 lung, -4.49% (active); in the assay with NCI-H522 lung it was 25.9%. Also, the growth in the assay on A549/ATCC NSCLC was 19.8%; in the assay with 786-0 renal, 30.2%; with COLO 205 colon it was 13.1%.
For `O=c1[nH]cc(Cl)cc1O`, the growth in the assay with NCI-H23 lung is 96.4%; in the assay with NCI-H226 lung, 95.5%; in the assay on NCI-H322M lung, 97.1%; in the assay on HOP-62 NSCLC, 103%; in the assay on NCI-H460 lung, 94.1%; in the assay on NCI-H522 lung, 60.7%. Moreover, the growth in the assay with A549/ATCC NSCLC was 75.2%; in the assay on 786-0 renal it was 101%; in the assay with COLO 205 colon, 112%.
In the case of `CC1(O)OC(COc2ccc(Cl)cc2)COC1O` (centres undefined), the growth is 102% with NCI-H23 lung; 102% in the assay on NCI-H226 lung; 104% with NCI-H322M lung; 106% in the assay with HOP-62 NSCLC; 106% with NCI-H460 lung; 104% with NCI-H522 lung. The growth in the assay on A549/ATCC NSCLC is 106%; with 786-0 renal it was 105%; with COLO 205 colon, 126%.
Turning to `Cc1cc(=O)[nH]c(NN=C2CCCC2)n1`, the growth is 122% with NCI-H23 lung; 101% in the assay on NCI-H226 lung; 108% in the assay with NCI-H322M lung; 105% in the assay with HOP-62 NSCLC; 116% in the assay with NCI-H460 lung; 103% in the assay on NCI-H522 lung. Further, the values for the growth with A549/ATCC NSCLC, with 786-0 renal and in the assay on COLO 205 colon were 123%, 102% and 118%, respectively.
Consider `O=C(CCl)Nc1ccc2c(c1)C(=O)c1ccc(NC(=O)CCl)cc1C2=O`, for which the growth was -68.7% (active) in the assay on NCI-H23 lung; -11.6% (active) with NCI-H226 lung; -36.5% (active) in the assay on NCI-H322M lung; -64.7% (active) in the assay on HOP-62 NSCLC; -45.9% (active) in the assay on NCI-H460 lung; -65.2% (active) with NCI-H522 lung. Further, the growth with A549/ATCC NSCLC is 0.12% (active); in the assay with 786-0 renal, -66.9% (active); in the assay with COLO 205 colon, -50.8% (active).
Consider `S=c1sc2ccccc2n1CN1CCCCC1`, for which the growth in the assay on NCI-H23 lung was 95.9%; with NCI-H226 lung it was 92.9%; in the assay on NCI-H322M lung, 99.1%; in the assay on HOP-62 NSCLC, 89.7%; in the assay on NCI-H460 lung, 102%; with NCI-H522 lung, 82.3%. The growth in the assay on A549/ATCC NSCLC was 99.2%; in the assay with 786-0 renal, 105%; in the assay with COLO 205 colon it was 103%.
`Cc1cc2nc(CO)[nH]c2cc1C`: the growth is 105% in the assay on NCI-H23 lung; 108% in the assay on NCI-H226 lung; 113% with NCI-H322M lung; 99.4% in the assay on HOP-62 NSCLC; 114% with NCI-H460 lung; 96.9% in the assay on NCI-H522 lung. Further, the growth was 90.9% in the assay with A549/ATCC NSCLC, 107% in the assay with 786-0 renal and 103% in the assay on COLO 205 colon.
Regarding `O=C(CN1CCNCC1)N1CCOCC1`, the growth with NCI-H23 lung was 93.3%; in the assay with NCI-H226 lung, 116%; in the assay on NCI-H322M lung, 106%; in the assay on HOP-62 NSCLC it was 103%; in the assay with NCI-H460 lung, 117%; in the assay on NCI-H522 lung, 111%. For the same molecule, the figures for the growth in the assay on A549/ATCC NSCLC, with 786-0 renal and in the assay on COLO 205 colon were 95.4%, 101% and 110%, respectively.
On to `COC(=O)c1cccnc1`, for which the growth in the assay with NCI-H23 lung was 95.6%; with NCI-H226 lung it was 98%; in the assay with NCI-H322M lung, 106%; with HOP-62 NSCLC it was 99.4%; with NCI-H460 lung it was 105%; in the assay on NCI-H522 lung it was 78.2%. In addition, the results for the growth with A549/ATCC NSCLC, in the assay on 786-0 renal and with COLO 205 colon were 91.9%, 87.1% and 95.3%, respectively.
`NCC(=O)CCC(=O)O`: the growth was 93.8% in the assay with NCI-H23 lung; 99.2% in the assay with NCI-H226 lung; 107% in the assay with NCI-H322M lung; 99.1% in the assay with HOP-62 NSCLC; 115% in the assay with NCI-H460 lung; 107% in the assay on NCI-H522 lung. In addition, the growth in the assay on A549/ATCC NSCLC was 99.1%; in the assay on 786-0 renal, 103%; with COLO 205 colon, 116%.
Take `O=c1cc(-c2ccccc2)nc2cc(-c3ccco3)[nH]n12`: the growth in the assay with NCI-H23 lung is 96.5%; in the assay with NCI-H226 lung, 102%; in the assay with NCI-H322M lung, 95.6%; in the assay with HOP-62 NSCLC, 88.3%; with NCI-H460 lung, 104%; with NCI-H522 lung, 71.8%. The growth with A549/ATCC NSCLC was 56.7%; in the assay with 786-0 renal, 111%; in the assay on COLO 205 colon, 95.6%.
For the molecule `COc1cc(C2NC(=O)C(C#N)=C(Nc3cccc(C)c3)S2)ccc1O` (centres undefined), the growth in the assay with NCI-H23 lung was 103%; in the assay on NCI-H226 lung, 104%; in the assay with NCI-H322M lung, 106%; in the assay with HOP-62 NSCLC, 98.1%; in the assay with NCI-H460 lung, 99.5%; with NCI-H522 lung, 47.5%. The growth with A549/ATCC NSCLC is 32.5%; with 786-0 renal, 105%; with COLO 205 colon it was 119%.
For the molecule `O=C(CCl)N1CCN(C/C=C/c2ccccc2)CC1`, the growth in the assay on NCI-H23 lung is 101%; in the assay on NCI-H226 lung, 79.8%; with NCI-H322M lung, 109%; with HOP-62 NSCLC it was 97.2%; in the assay on NCI-H460 lung, 98.1%; in the assay on NCI-H522 lung it was -80.4% (active). Further, the growth with A549/ATCC NSCLC was 108%; with 786-0 renal, 101%; with COLO 205 colon, 108%.
As to `CCCNc1ccc(C2=NCCCN2)cc1`, the growth is 95.6% with NCI-H23 lung; 104% in the assay on NCI-H226 lung; 88.7% in the assay on NCI-H322M lung; 94.9% with HOP-62 NSCLC; 103% with NCI-H460 lung; 94.2% in the assay on NCI-H522 lung. For the same molecule, the growth was 79.2% with A549/ATCC NSCLC, 88.9% with 786-0 renal and 99.5% with COLO 205 colon.
With `O=C(O)C(Cc1ccccc1)C(=O)O`, the growth in the assay with NCI-H23 lung was 95.1%; with NCI-H226 lung, 95.5%; with NCI-H322M lung, 105%; in the assay on HOP-62 NSCLC it was 118%; in the assay on NCI-H460 lung, 101%; with NCI-H522 lung it was 106%. Besides, the growth in the assay on A549/ATCC NSCLC was 103%; in the assay on 786-0 renal, 99.4%; with COLO 205 colon, 110%.
With `CC(=O)c1sc2c(c1OC(=O)c1ccc(Cl)cc1Cl)c(=O)n(-c1ccccc1)c(=S)n2-c1ccccc1`, the growth in the assay with NCI-H23 lung was 23.9%; in the assay with NCI-H226 lung it was 3.85% (active); with NCI-H322M lung it was -37.3% (active); with HOP-62 NSCLC, 9.38% (active); in the assay with NCI-H460 lung, 25.2%; in the assay on NCI-H522 lung it was -35% (active). Moreover, the growth is 32.1% in the assay on A549/ATCC NSCLC, -7.98% (active) in the assay with 786-0 renal and 5.77% (active) in the assay on COLO 205 colon.
